# Experimental data: PMC3218832
# How the values were obtained:
# Assay in all cases: protein binding microarray; high values mean tight binding
# Conditions in all cases: dsDNA, one strand shown
# RELARELA (p65 homodimer) = RELARELA (p65 homodimer) (Homo sapiens, UniProt Q04206 1-307)
# p50p50 homodimer = p50p50 homodimer (Homo sapiens, UniProt P19838 7-356)
# p52p52 homodimer = target: T1, p52p52 homodimer (Homo sapiens, UniProt Q00653 4-332)
# T1 sequence: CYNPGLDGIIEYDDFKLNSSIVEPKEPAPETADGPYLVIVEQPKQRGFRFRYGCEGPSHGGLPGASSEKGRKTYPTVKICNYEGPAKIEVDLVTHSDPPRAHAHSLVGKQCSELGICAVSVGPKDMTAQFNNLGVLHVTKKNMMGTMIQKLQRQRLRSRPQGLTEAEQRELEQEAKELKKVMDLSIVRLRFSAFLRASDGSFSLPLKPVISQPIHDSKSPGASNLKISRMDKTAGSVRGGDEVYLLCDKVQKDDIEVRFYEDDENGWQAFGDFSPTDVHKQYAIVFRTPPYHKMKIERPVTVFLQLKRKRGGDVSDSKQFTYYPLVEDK
# [1] = target: RELA (p65) subunit of heterodimer;p50 subunit (Homo sapiens;Homo sapiens, UniProt Q04206;P19838 1-307;7-356)
# [2] = target: RELA (p65) subunit of heterodimer;p52 subunit (Homo sapiens;Homo sapiens, UniProt Q04206;Q00653 1-307;4-332)
# RELB subunit;p50 subunit = RELB subunit;p50 subunit (Homo sapiens;Homo sapiens, UniProt Q01201;P19838 120-401;7-356)
# RELB subunit;p52 subunit = target: T2, RELB subunit;p52 subunit (Homo sapiens;Homo sapiens, UniProt Q01201;Q00653 120-401;4-332)
# T2 sequence 1: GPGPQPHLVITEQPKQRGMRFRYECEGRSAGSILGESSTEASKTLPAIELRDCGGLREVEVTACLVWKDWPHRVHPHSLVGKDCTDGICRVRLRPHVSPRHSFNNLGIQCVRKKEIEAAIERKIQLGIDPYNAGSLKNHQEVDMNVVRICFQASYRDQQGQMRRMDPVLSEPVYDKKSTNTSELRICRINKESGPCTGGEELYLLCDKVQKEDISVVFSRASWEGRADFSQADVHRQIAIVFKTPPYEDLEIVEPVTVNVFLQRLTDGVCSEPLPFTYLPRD
# T2 sequence 2: T1 sequence
# [3] = target: C-Rel subunit;p50 subunit (Homo sapiens;Homo sapiens, UniProt Q04864;P19838 1-285;7-356)
# [4] = target: T3, C-Rel subunit;p52 subunit (Homo sapiens;Homo sapiens, UniProt Q04864;Q00653 1-285;4-332)
# T3 sequence 1: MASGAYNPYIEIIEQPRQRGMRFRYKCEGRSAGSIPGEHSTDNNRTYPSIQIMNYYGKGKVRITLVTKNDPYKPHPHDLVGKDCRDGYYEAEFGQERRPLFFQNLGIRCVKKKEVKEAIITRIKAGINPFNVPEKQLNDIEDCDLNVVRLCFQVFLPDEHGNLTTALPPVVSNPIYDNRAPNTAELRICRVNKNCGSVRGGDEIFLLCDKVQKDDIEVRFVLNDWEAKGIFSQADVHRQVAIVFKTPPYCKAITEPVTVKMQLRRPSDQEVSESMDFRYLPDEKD
# T3 sequence 2: T1 sequence
# p50p50 homodimer, sequence (P19838 7-356): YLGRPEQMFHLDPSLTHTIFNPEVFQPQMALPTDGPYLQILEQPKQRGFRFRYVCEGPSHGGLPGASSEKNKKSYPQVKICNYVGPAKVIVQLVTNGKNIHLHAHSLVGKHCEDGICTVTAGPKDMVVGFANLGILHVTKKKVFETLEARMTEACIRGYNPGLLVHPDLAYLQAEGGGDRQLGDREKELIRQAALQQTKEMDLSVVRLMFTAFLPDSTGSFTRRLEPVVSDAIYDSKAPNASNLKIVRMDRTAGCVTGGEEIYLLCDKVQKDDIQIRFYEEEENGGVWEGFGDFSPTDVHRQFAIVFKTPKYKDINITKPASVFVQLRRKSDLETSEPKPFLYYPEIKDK
# RELARELA (p65 homodimer), sequence (Q04206 1-307): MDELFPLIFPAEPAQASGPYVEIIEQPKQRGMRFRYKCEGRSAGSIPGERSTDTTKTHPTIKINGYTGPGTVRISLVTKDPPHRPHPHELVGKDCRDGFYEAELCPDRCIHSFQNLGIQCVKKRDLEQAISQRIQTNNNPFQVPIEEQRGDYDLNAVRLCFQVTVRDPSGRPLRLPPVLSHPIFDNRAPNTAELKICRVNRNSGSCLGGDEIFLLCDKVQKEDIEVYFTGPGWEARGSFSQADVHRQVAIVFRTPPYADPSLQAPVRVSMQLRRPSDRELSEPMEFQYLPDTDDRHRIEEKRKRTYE
# RELA (p65) subunit of heterodimer;p50 subunit, sequence (Q04206 1-307, chain 1 of 2): as the sequence (Q04206 1-307) above
# RELA (p65) subunit of heterodimer;p50 subunit, sequence (P19838 7-356, chain 2 of 2): as the sequence (P19838 7-356) above
Sequence,binding signal (RELARELA (p65 homodimer)) [z-score],binding signal (p50p50 homodimer) [z-score],binding signal (p52p52 homodimer) [z-score],binding signal [1] [z-score],binding signal [2] [z-score],binding signal (RELB subunit;p50 subunit) [z-score],binding signal (RELB subunit;p52 subunit) [z-score],binding signal [3] [z-score],binding signal [4] [z-score]
CGGGAAGCCCT,0.636,-0.369,-0.0378,-0.188,0.0317,-0.513,-0.178,-0.133,0.19
AGGTACGCCCC,-0.0324,0.221,0.402,0.321,0.526,0.233,0.441,0.444,0.674
AGAGACCTCCC,-0.639,-0.985,-0.531,-0.592,-0.789,-0.533,-0.671,-0.845,-0.997
CAGGTACCCCT,-0.0502,0.353,0.356,0.304,0.796,0.548,1.06,0.193,0.274
GGATTAGCCCC,0.514,0.405,0.296,0.431,0.293,0.211,0.414,0.535,0.373
CGATGACCCCT,-0.679,-0.0343,-0.125,-0.386,-0.154,-0.223,-0.0567,-0.665,-0.266
CGATGTACCCC,0.132,0,-0.0732,-0.125,0.16,0.299,0.491,0.113,0.101
CGATTGACCCC,-0.827,-0.753,-0.367,-0.579,-0.288,-0.398,-0.411,-0.541,-0.184
CGAAGATCCCC,-0.0141,0.983,1.06,1.41,1.15,1.5,1.11,1.04,1.05
GGAAACCTCCT,0.339,-1.26,-0.526,-0.425,-0.573,-1.02,-0.75,-0.436,-0.293
GGAAGGGCCCC,-0.533,-0.314,-0.0891,0.16,0.159,-0.313,-0.107,-0.00222,0.327
CAGGGTCCCCC,-0.42,0.876,0.451,1.23,0.881,1.22,1.39,0.998,0.408
CAAAGGGTCCC,-0.377,-0.186,-0.0557,-0.357,-0.288,0.0439,-0.0611,-0.397,-0.359
AGATTCGCCCC,0.366,0.156,0.127,0.288,0.219,0.292,0.48,0.611,-0.0556
CGGATGGTCCC,0.128,-0.139,-0.00887,0.132,0.027,-0.0363,-0.117,0.0204,0.154
GGAGGACCCCT,-0.648,-0.192,-0.0995,0.108,0.173,-0.321,-0.0771,0,0.275
GGAAAGATCCT,-0.0836,-1.25,-0.674,-0.749,-0.654,-0.932,-0.789,-0.978,-0.449
GAAGACACCCC,-0.516,-0.135,-0.303,-0.324,-0.316,-0.183,0.105,-0.163,-0.242
CAGTGTTTCCT,0.51,-0.616,-0.52,-0.47,-0.473,-0.831,-0.677,-0.349,-0.285
CGAAAGTTCCT,0.451,-0.747,-0.53,-0.689,-0.651,-0.963,-0.709,-0.537,-0.406
AGAAATACCCT,0.554,1.28,1.33,1.55,1.35,1.21,1.27,0.817,1.68
CAAATTCCCCC,2.31,1.64,2.63,2.41,2.32,2.69,2.35,1.89,2.65
CGATAGCCCCC,-0.556,0.93,0.275,0.352,0.57,0.492,0.523,0.288,0.258
GGATGGCTCCT,-0.414,-1.51,-0.721,-1.07,-1.08,-1.19,-1.05,-1.64,-0.938
AAAAGAATCCC,0.306,0.444,0.44,0.389,0.575,0.356,0.317,0.495,0.359
GGAAACTCCCC,3.23,1.08,2.01,2.39,2.23,1.32,2.1,2.15,2.63
AAAGAGACCCT,-1.1,-0.515,-0.457,-0.679,-0.542,-0.626,-0.766,-1.12,-0.688
AAAATACCCCT,1.01,1.41,1.92,1.65,1.8,1.63,2.25,1.26,1.95
CGAGTTTCCCT,1.14,1.12,1.17,1.16,1.16,1.04,1.42,1.07,0.975
GGATGCGTCCT,0.00389,-1.17,-0.665,-1.04,-0.853,-1.18,-0.816,-1.72,-0.907
